# Assay results published in PubChem BioAssay (NCATS).
# Inconclusive results are not listed. Where a call stands in place of a potency, no number is given. Activity calls are given as the source filed them. The call rests on the fitted dose curve; in most records, active means well fitted inhibition curve with a large enough effect; inconclusive means small, poorly fitted or top-dose-only effect; inactive means flat fitted curve, though single readings scatter.
# How the values were obtained:
# Assay in all cases: qHTS profiling for inhibitors of Plasmodium falciparum proliferation (AID 504749); further: nearly all actives have a fitted effect of over 60% in size
# Conditions in all cases: P. falciparum in erythrocytes, SYBR Green DNA, 72 h; series mostly up to 28.7 µM
# CP201 = test system: CP201
# Outline: (§1)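 Parasite proliferation within erythrocytes, 72 h exposure. Endpoint: SYBR Green I fluorescence after overnight lysis at room temperature. Controls: 0.29 uM artemisinin, DMSO.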
# CP256 = test system: CP256
# Outline: as §1
# CP260 = test system: CP260
# Outline: as §1
# CP238 = test system: CP238
# Outline: as §1
# CP286 = test system: CP286
# Outline: as §1
# CP217 = test system: CP217
# Outline: as §1
# CP237 = test system: CP237
# Outline: as §1
# CP247 = test system: CP247
# Outline: as §1
# CP250 = test system: CP250
# Outline: as §1
# CP252 = test system: CP252
# Outline: as §1
# CP265 = test system: CP265
# Outline: as §1
# CP266 = test system: CP266
# Outline: as §1
# CP291 = test system: CP291
# Outline: as §1
# CP262 = test system: CP262
# Outline: as §1
# CP269 = test system: CP269
# Outline: as §1
# CP194 = test system: CP194
# Outline: as §1
# CP203 = test system: CP203
# Outline: as §1
# CP211 = test system: CP211
# Outline: as §1
# CP215 = test system: CP215
# Outline: as §1
# CP268 = test system: CP268
# Outline: as §1
# Potency means the concentration at half of the fitted maximal effect.
Compound,Potency (CP201),Potency (CP256),Potency (CP260),Potency (CP238),Potency (CP286),Potency (CP217),Potency (CP237),Potency (CP247),Potency (CP250),Potency (CP252),Potency (CP265),Potency (CP266),Potency (CP291),Potency (CP262),Potency (CP269),Potency (CP194),Potency (CP203),Potency (CP211),Potency (CP215),Potency (CP268)
CCN(CC)CCC(=O)N1c2ccccc2Sc2ccc(Cl)cc21,inactive,11.2 µM (active),8.91 µM (active),,,,,,,,,,,,,,,,,
CCOc1cc(-c2nccc3cc(OC)c(OC)cc23)cc(OCC)c1OCC,,,,inactive,8.91 µM (active),,,,,,,,,,,,,,,
CN1CCc2c(c3ccccc3n2Cc2ccccc2)C1,inactive,inactive,inactive,inactive,inactive,inactive,5.01 µM (active),inactive,inactive,inactive,inactive,inactive,inactive,,,,,,,
CSCCC(N)C(=O)O (stereo not drawn),,inactive,inactive,inactive,inactive,inactive,inactive,inactive,inactive,inactive,inactive,inactive,,inactive,inactive,,,,,
CCN(CC)CCOC(=O)c1cccnc1,,inactive,inactive,,inactive,inactive,,,,inactive,inactive,inactive,inactive,inactive,inactive,inactive,inactive,inactive,inactive,inactive
CCOC(=O)C1=C(COCCN)NC(C)=C(C(=O)OC)C1c1ccccc1Cl (stereo not drawn),inactive,inactive,inactive,inactive,inactive,inactive,,inactive,inactive,inactive,inactive,inactive,inactive,inactive,inactive,,inactive,inactive,inactive,inactive
CN(C)C(=O)CCSC(SCCC(=O)O)c1cccc(/C=C/c2ccc3ccc(Cl)cc3n2)c1 (stereo not drawn),inactive,inactive,,,,,,,inactive,,inactive,inactive,inactive,inactive,inactive,,inactive,inactive,inactive,inactive
CC(CN(C)C)CN1c2ccccc2Sc2ccc(C(F)(F)F)cc21 (stereo not drawn),,,,,11.2 µM (active),,,,,,,inactive,,,,,,,,
CC(C)C1=CC2=CC[C@@H]3[C@](C)(CCC[C@@]3(C)C(=O)O)[C@H]2CC1,,inactive,inactive,inactive,inactive,inactive,inactive,inactive,inactive,inactive,inactive,,,inactive,,,,,,
O=P(O)(O)OC[C@H]1O[C@](O)(COP(=O)(O)O)[C@@H](O)[C@@H]1O,inactive,inactive,inactive,inactive,inactive,inactive,inactive,inactive,inactive,inactive,inactive,inactive,inactive,inactive,inactive,,inactive,inactive,inactive,inactive
